Laboratory results published in PubChem BioAssay.
Active and inactive are the calls of the source. Unless noted, the rule behind the calls is not given here.

Tests used:
[1] = compounds binding Alexa647 anti-His antibody – biochemical, small-molecule microarray, 635 nm fluorescence, artefact control for SMM control protein annotation, primary screen (AID 1128); details: higher = more signal;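 note: score merges feature fluorescence with signal-to-noise for each printed compound spot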
[2] = system: Human papillomavirus type 1a E7 protein (residues 1-88); experiment: HPV1a E7 small-molecule binders, primary screen, biochemical, small-molecule microarray, residues 1-88, 635 nm (AID 1129); details: small-molecule microarray binding, fluorescence 635 nm; higher = more signal
[3] = target: Focal adhesion kinase 1 (Homo sapiens) (UniProt Q05397); experiment: PTK2 protein binding on printed compound slides – biochemical, small-molecule microarray, 635/667 nm fluorescence, BSA, DTT, primary screen (AID 1130); details: 635 nm fluorescence, higher = more signal;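 note: composite of spot emission at 667 nm and signal to noise over triplicate slides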
[4] = system: Fibrinogen (Alexa647-labelled); experiment: Alexa647-fibrinogen binding to printed small molecules – biochemical, small-molecule microarray, 635/667 nm fluorescence, artefact control for SMM control-protein annotation, profiling panel (AID 1131); details: fibrinogen-A647 binding fluorescence, higher = more signal;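 note: z-score merges 667 nm fluorescence with per-spot signal-to-noise over triplicate slides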
[5] = target: Follistatin (Homo sapiens) (UniProt P19883); experiment: FST protein binding to printed compounds – biochemical, small-molecule microarray, 635/667 nm fluorescence, primary screen (AID 1132); details: 635 nm fluorescence, higher = more signal
[6] = target: Fibroblast growth factor 2 (Homo sapiens) (UniProt P09038); experiment: basic fibroblast growth factor binding to printed compounds – biochemical, small-molecule microarray, 635/667 nm fluorescence, primary screen (AID 1133); details: FGF2, fluorescence 635/667, higher = more signal
[7] = JC-1 mitochondrial potential readout, lung cancer cells – cell-based, A549, JC-1 fluorescence, basal, 24 h, 100 nL, profiling panel (AID 1138); details: higher = more signal;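 note: A549 lung adenocarcinoma cells under basal conditions with no added stimulus; test concentration not given here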
Lefty1 = Lefty1 protein binding to printed compounds – biochemical, small-molecule microarray, 635/667 nm fluorescence, primary screen (AID 1139); details: fluorescence 635/667, higher = more signal
[8] = system: wheat germ agglutinin (Triticum aestivum), Alexa647-labelled; experiment: Alexa647-WGA lectin binding to printed small molecules – biochemical, small-molecule microarray, 635/667 nm fluorescence, artefact control for SMM control-protein annotation, profiling panel (AID 1140); details: WGA-A647 binding, 635 nm fluorescence, higher = more signal;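 note: score merges 667 nm feature emission with signal to noise over triplicate slides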
[9] = target: Luciferin 4-monooxygenase (Photinus pyralis) (UniProt P08659); experiment: inhibition of purified Photinus pyralis luciferase – biochemical, luminescence, purified enzyme, 2006 set, primary screen (AID 1141); details: purified firefly luciferase, SteadyGlo luminescence, 30 min; higher = more signal, called active from +8 up or from −8 down;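 note: cell-free assay with purified firefly luciferase at 100 ng per well in PBS; test concentration not given here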
[10] = system: Wnt5a (protein binding on small-molecule microarray); experiment: small molecules binding Wnt5a protein – biophysical, small-molecule microarray, 635/667 nm fluorescence, primary screen (AID 1142); details: 635 nm fluorescence, higher = more signal;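 note: fluorescence read at 667 nm with signal to noise per printed feature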
[11] = ATP-based viability of Huh7 replicon cells – cell-based, CellTiter-Glo luminescence, basal, 48 h, cytotoxicity control for HCV replication inhibitor project, primary screen (AID 1143); details: higher = more signal, called active from +8 up or from −8 down;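 note: Huh7 hepatoma cells carrying a hepatitis C replication reporter with no stimulus; test concentration not given here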
[12] = Pseudomonas biofilm growth suppression – PAO1 strain, BacTiter-Glo luminescence, LB-PBS, primary screen (AID 1144); details: P. aeruginosa PAO1 biofilm, 12 h, higher = more signal
[13] = basal CRE-LacZ reporter activity in PC12 – cell-based, unstimulated, primary screen (AID 1145); details: no forskolin, luminescence, 4.5 h, higher = more signal, called active from +8 up or from −8 down
[14] = forskolin-driven CRE-LacZ activity in PC12 – cell-based, CRE-LacZ reporter, forskolin-stimulated, primary screen (AID 1146); details: luminescence, 4.5 h, higher = more signal, called active from +8 up or from −8 down;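 note: PC12 cells with 6xCRE LacZ reporter stimulated by forskolin 10 µM; beta-galactosidase reporter signal reflecting CREB driven transcription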
[15] = target: Streptavidin (Streptomyces avidinii) (UniProt P22629); experiment: compounds binding control protein streptavidin – biophysical, small-molecule microarray, 635/667 nm fluorescence, artefact control for SMM compound annotation, primary screen (AID 1147); details: higher = more signal;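 note: signal reflects streptavidin binding to arrayed compounds as a control protein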
[16] = probe aInhba binding on compound microarray – biochemical, small-molecule microarray, 635/667 nm fluorescence, primary screen (AID 1148); details: higher = more signal;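 note: score merges 667nm spot fluorescence with signal-to-noise for antibody binding to printed compounds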
Torsin-1A (Homo sapiens) [17] = target: Torsin-1A (Homo sapiens) (UniProt O14656); experiment: TOR1A wild-type binding on microarray – cell lysate, small-molecule microarray, lysate, 635/667 nm, primary screen (AID 1149); details: COS7 hTOR1A-WT lysate, 635 nm fluorescence, higher = more signal
Torsin-1A (Homo sapiens) [18] = target: Torsin-1A (Homo sapiens) (UniProt O14656); experiment: torsin A mutant lysate binding on microarrays – cell lysate, small-molecule microarray, COS7 lysate, 635/667 nm fluorescence, primary screen (AID 1150); details: COS7 hTOR1A mutant lysate, 635 nm fluorescence, higher = more signal;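 note: score pools 667 nm emission and signal to noise measuring lysate protein binding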
[19] = system: Sonic hedgehog protein (Shh); experiment: Sonic hedgehog microarray binding compounds – biochemical, small-molecule microarray, 635/667 nm fluorescence, primary screen (AID 1151); details: 635 nm fluorescence, higher = more signal;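 note: Shh protein binding to compounds spotted on small-molecule microarray slides; score combines spot fluorescence intensity with signal-to-noise across triplicate slides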

Chain of Follistatin (Homo sapiens) (P19883 whole entry, looked up): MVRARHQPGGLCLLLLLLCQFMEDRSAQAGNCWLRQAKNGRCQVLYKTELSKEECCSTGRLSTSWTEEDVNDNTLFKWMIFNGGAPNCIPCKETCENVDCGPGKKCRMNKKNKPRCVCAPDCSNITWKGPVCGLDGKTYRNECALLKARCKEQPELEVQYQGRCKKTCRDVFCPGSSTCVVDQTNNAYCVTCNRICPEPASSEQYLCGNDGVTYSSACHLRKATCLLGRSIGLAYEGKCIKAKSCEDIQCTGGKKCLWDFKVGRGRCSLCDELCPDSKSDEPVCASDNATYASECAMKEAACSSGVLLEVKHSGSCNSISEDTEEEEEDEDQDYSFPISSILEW
Chain of Luciferin 4-monooxygenase (Photinus pyralis) (P08659 whole entry, looked up): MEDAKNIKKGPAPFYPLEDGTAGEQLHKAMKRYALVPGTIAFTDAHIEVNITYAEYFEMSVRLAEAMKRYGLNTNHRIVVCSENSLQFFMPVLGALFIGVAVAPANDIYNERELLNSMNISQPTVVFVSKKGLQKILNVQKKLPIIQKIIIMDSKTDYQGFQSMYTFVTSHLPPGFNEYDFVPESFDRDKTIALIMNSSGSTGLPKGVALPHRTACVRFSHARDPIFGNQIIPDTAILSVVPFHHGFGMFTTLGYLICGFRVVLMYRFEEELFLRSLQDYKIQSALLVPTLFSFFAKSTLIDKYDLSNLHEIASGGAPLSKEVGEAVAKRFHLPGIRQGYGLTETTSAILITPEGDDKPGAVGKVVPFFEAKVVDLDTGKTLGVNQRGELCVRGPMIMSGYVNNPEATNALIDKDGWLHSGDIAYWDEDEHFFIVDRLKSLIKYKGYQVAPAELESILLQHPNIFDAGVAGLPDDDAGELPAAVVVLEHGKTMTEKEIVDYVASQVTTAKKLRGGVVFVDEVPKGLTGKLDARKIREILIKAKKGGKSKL
Chain of Torsin-1A (Homo sapiens) (O14656 whole entry, looked up): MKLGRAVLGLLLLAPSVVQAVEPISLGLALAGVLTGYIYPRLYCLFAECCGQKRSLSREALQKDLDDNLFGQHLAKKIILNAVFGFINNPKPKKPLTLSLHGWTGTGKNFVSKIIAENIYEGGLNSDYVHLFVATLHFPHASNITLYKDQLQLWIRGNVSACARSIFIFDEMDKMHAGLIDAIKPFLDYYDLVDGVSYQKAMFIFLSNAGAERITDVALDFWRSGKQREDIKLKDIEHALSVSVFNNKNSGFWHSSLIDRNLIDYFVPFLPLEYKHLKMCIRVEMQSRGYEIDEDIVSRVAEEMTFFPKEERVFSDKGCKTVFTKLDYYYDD
Chain of Streptavidin (Streptomyces avidinii) (P22629 whole entry, looked up): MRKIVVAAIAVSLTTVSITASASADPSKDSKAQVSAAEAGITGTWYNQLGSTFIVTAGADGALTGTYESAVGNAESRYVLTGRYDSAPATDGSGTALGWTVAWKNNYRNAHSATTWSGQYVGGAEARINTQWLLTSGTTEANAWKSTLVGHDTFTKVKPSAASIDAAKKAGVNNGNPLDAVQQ
Chain of Fibroblast growth factor 2 (Homo sapiens) (P09038 whole entry, looked up): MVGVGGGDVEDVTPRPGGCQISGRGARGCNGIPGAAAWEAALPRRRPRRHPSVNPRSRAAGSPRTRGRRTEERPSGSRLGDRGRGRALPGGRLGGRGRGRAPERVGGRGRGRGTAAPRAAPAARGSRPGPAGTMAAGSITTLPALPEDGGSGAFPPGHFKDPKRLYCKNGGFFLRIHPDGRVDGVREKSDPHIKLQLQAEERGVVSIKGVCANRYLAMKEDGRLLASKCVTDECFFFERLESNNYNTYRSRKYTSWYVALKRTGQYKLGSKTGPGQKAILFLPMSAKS
Chain of Focal adhesion kinase 1 (Homo sapiens) (Q05397 whole entry, looked up): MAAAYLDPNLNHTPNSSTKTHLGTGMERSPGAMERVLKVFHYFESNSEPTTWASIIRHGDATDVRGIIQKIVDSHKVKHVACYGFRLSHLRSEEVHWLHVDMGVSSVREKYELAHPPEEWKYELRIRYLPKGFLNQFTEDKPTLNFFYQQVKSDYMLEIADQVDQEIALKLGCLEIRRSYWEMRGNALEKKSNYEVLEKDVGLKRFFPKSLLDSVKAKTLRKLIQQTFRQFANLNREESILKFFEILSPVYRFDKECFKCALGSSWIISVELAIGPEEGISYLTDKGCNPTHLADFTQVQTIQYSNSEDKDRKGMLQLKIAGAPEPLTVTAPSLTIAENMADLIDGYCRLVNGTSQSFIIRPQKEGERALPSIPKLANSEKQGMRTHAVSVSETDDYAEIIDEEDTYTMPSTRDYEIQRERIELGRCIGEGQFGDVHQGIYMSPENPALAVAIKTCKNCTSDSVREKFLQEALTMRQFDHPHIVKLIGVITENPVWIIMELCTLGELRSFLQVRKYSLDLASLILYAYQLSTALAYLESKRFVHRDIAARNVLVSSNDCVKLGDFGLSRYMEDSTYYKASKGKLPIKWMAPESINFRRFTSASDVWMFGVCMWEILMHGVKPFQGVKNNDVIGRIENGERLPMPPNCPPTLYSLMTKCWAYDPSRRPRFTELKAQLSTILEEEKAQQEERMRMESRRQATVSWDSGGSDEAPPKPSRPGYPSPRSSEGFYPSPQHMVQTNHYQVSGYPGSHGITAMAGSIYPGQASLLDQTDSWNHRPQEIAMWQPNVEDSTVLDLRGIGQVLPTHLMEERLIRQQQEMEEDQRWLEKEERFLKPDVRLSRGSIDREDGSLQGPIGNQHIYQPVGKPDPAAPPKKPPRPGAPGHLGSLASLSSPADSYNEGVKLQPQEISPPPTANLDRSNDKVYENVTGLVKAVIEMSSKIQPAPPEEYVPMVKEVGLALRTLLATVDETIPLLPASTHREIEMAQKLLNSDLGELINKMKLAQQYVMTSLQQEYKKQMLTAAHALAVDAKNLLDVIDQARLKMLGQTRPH

Structure (SMILES) | composite z-score [1] | composite z-score [2] | composite z-score [3] | composite z-score [4] | composite z-score [5] | composite z-score [6] | z-score [7] | composite z-score (Lefty1) | composite z-score [8] | z-score [9] | composite z-score [10] | z-score [11] | z-score [12] | z-score [13] | z-score [14] | composite z-score [15] | composite z-score [16] | composite z-score (Torsin-1A (Homo sapiens) [17]) | composite z-score (Torsin-1A (Homo sapiens) [18]) | composite z-score [19]
COC(=O)C(CC#Cc1ccc2c(c1)[C@]1(C(=O)N2)[C@H](C(=O)O)[C@H]2C(=O)O[C@H](c3ccccc3)[C@H](c3ccccc3)N2[C@@H]1c1ccc(O)cc1)C(=O)OC | 1.54 | -0.133 | -0.13 | -0.422 | -0.0501 | -0.328 | -0.573 | -0.574 | -0.163 | 0.217 (inactive) | -0.265 | 0.674 (inactive) | -0.208 (inactive) | -0.467 (inactive) | -0.686 (inactive) | -0.641 | -0.0405 | -0.21 | 0.446 | -0.613
CC(C)(C)OC(=O)CC[C@]12N=C(c3ccc(OCCCO)cc3)O[C@H]1c1ccccc1N(CCS(=O)(=O)c1ccccc1)C2=O | 1.99 | 1.24 | 0.895 | 0.957 | 1.17 | 0.596 | 0.95 | 0.5 | 1.08 | -8.32 (active) | 0.628 | -2.91 (inactive) | -0.556 (inactive) | 3.64 (inactive) | -1.42 (inactive) | 0.579 | 0.0785 | 0.698 | 0.811 | 1.2
CC(=O)NCCCC[C@@H]1NC(=O)[C@@H]2C[C@H](C(=O)NCCCCCCNC(=O)CS)[C@H](c3cccc(OCCO)c3)N2C1=O | 1.23 | 1.1 | 0.314 | -0.917 | 1.24 | 1.59 | 0.488 | 0.574 | 0.379 | -0.242 (inactive) | 0.611 | 0.206 (inactive) | -1.05 (inactive) | 0.135 (inactive) | -0.67 (inactive) | -0.088 | -0.179 | 0.442 | 0.669 | 1.63
C[N+](C)(C)CCCCNC(=O)[C@H]1C[C@H]2C(=O)N[C@@H](Cc3ccccc3)C(=O)N2[C@H]1c1ccc(O)cc1 | 1.94 | -0.304 | -0.452 | 0.451 | 1.34 | 0.971 | 0.079 | 0.985 | 0.496 | -1.27 (inactive) | 0.134 | 0.0641 (inactive) | 0.0228 (inactive) | 0.143 (inactive) | 0.465 (inactive) | -0.455 | 0.106 | 0.81 | 0.513 | 2.04
CC(C)OC(=O)C=C1C[C@@H](c2ccccc2C(F)(F)F)O[C@@H](c2ccccc2C(F)(F)F)O1 | 0.209 | 0.737 | 0.554 | 0.183 | -0.0154 | 0.179 | 1.81 | 0.109 | 0.127 | 0.464 (inactive) | 0.0503 | -4.32 (inactive) | -0.0124 (inactive) | 0.0798 (inactive) | 1.22 (inactive) | 0.215 | -0.176 | 0.217 | 0.202 | 0.245
C=CCOC(=O)[C@H]1[C@@H]2C(=O)O[C@@H](c3ccccc3)[C@@H](c3ccccc3)N2[C@@H](c2ccc(OCCOC(=O)[C@H]3C[C@H]4C(=O)N5CCC[C@H]5C(=O)N4[C@H]3c3ccc(O)cc3)cc2)[C@]12C(=O)Nc1ccc(I)cc12 | 2.88 | 1.23 | -0.0378 | 0.396 | 1.47 | 1.6 | -0.87 | 1.54 | 1.66 | 0.269 (inactive) | 1.61 | -2.04 (inactive) | 1.03 (inactive) | 0.0043 (inactive) | 0.803 (inactive) | 1.93 | 1.3 | 2.59 | 2.65 | 2.04
[N-]=[N+]=NCc1ccccc1[C@H]1OC(c2ccc(OCCCO)cc2)=N[C@@]1(Cc1ccccc1)C(=O)NCc1ccccc1 | 0.517 | 1.17 | 0.365 | 0.954 | 1.13 | 0.0948 | 1.2 | -0.352 | 0.468 | -0.658 (inactive) | 0.348 | -3.57 (inactive) | -0.862 (inactive) | -0.0108 (inactive) | -0.157 (inactive) | 1.15 | -0.466 | 0.247 | 0.714 | 0.144
O=C1OCCC/C=C\[C@H]2OC34C=CCN(Cn5nnc6ccccc65)C(=O)[C@H]3N(CCCCCCO)C(=O)[C@@H]4C12 (stereo not given in full) | 0.919 | -0.776 | 0.326 | -2.01 | -0.686 | -1.58 | 1.05 | -0.394 | 0.727 | -0.254 (inactive) | -0.35 | -0.599 (inactive) | -2.19 (inactive) | -1.17 (inactive) | -0.729 (inactive) | -1.08 | -0.214 | 1.27 | 1.43 | 0.326
CN1C(=O)C2C=CC(C(O)c3ccccc3)N(Nc3ccccc3)C2C1=O (stereo not given) | 0.75 | 0.717 | 0.61 | -0.022 | -1.07 | -1.39 | -0.419 | -0.279 | 0.537 | -0.315 (inactive) | -0.244 | 0.658 (inactive) | -0.231 (inactive) | 0.626 (inactive) | -0.206 (inactive) | -0.0782 | -0.0195 | -1.5 | 0.254 | -1.58
CCOC(=O)C[C@H]1[C@H](OC(=O)Cc2ccc3c(c2)OCO3)[C@@H](NC(=O)c2ccc(-c3ccccc3)cc2)c2cc(OCCCO)ccc2N1C(=O)Cc1ccc(OC)cc1 | 0.0923 | 0.516 | 0.165 | 0.872 | 0.518 | 0.28 | 1.24 | 0.475 | 0.415 | -1.11 (inactive) | 0.267 | -0.921 (inactive) | -0.304 (inactive) | 6.24 (inactive) | 0.0489 (inactive) | 0.0687 | -0.0754 | 0.0816 | 0.394 | 0.965
